The record followed here is PubChem BioAssay (NCATS).

Results filed as inconclusive are left out. Calls of active or inactive are those of the source. The call rests on the fitted dose curve; in most records, active means well fitted curve in the direction sought with a large enough effect; inconclusive means small, poorly fitted or top-dose-only effect, or another doubt; inactive means no such curve, though single readings can be large; an effect the other way counts as inactive or inconclusive.

Glucagon-like peptide 1 receptor (Homo sapiens), sequence (P43220 whole entry, looked up): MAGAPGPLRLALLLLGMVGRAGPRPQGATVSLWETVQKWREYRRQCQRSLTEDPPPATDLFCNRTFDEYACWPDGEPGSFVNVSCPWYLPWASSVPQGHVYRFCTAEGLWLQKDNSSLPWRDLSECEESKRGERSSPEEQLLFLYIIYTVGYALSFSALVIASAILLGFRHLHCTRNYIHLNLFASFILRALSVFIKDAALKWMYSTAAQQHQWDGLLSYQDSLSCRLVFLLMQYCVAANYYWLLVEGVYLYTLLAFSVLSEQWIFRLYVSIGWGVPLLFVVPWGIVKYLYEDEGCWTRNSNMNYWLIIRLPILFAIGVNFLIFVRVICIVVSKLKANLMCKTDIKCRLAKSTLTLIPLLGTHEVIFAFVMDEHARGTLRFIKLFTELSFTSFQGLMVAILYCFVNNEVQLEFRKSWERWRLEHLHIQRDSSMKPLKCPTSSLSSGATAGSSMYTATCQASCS

Test system in the first experiment: not listed separately
Put plainly: qHTS of Trypanosoma Brucei Inhibitors: LOPAC Validation (AID 624147). Further: 0% is about no effect. To be noted: purified enzyme assay, luminescence, 45 min; series mostly up to 57.5 µM; activity change, negative = inhibition: at the top concentration. The gist of the method:
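Activity of T. brucei pyruvate kinase was followed by Kinase-Glo Plus luminescence after the enzyme reacted 45 min at room temperature with 130 uM ADP (final) and substrate. Test compounds were added before ADP at multiple concentrations.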
In the case of `Cn1c(=O)[nH]c2ncn(C)c2c1=O`, the “activity change, negative = inhibition” value is -12.8% (inactive).

With `CCCN(CCc1ccccc1)C1CCc2c(O)cccc2C1` (centres undefined), the “activity change, negative = inhibition” value was -5.47% (inactive).

Take `CN(C)S(=O)(=O)c1ccc2c(c1)/C(=C/c1cc3c([nH]1)CCCC3)C(=O)N2`: the “activity change, negative = inhibition” value is -11.1% (inactive).

Turning to `CC(=O)C(C)=O`, the “activity change, negative = inhibition” value is -1.94% (inactive).

Regarding `CSC(=N)N`, the “activity change, negative = inhibition” value was -0.483% (inactive).

As for `CCN(CC)CCOC(=O)c1cc(Cl)c(N)cc1OC`, the “activity change, negative = inhibition” value was 3.06% (inactive).

`COc1cccc(OC)c1OCCNCC1CSc2ccccc2O1` (centres undefined): the “activity change, negative = inhibition” value was 3.16% (inactive).

In the case of `CCn1c(=O)[nH]c2cc(Cl)c(Cl)cc21`, the “activity change, negative = inhibition” value was 0.735% (inactive).

Turning to `Cn1c(=O)c2[nH]c(C3CCCC3)nc2n(C)c1=O`, the “activity change, negative = inhibition” value is 5.71% (inactive).

`OCC1NCC(O)C(O)C1O` (centres undefined): the “activity change, negative = inhibition” value was -4.11% (inactive).

In the case of `Nc1ccc(-c2ccc3ccccc3n2)cc1`, the “activity change, negative = inhibition” value is -17.5% (inactive).

With `CC(N)(Cc1ccc(O)cc1)C(=O)O` (centres undefined), the “activity change, negative = inhibition” value is -4.88% (inactive).

As for `C=CC[C@H](N)C(=O)O`, the “activity change, negative = inhibition” value is -3.77% (inactive).

Regarding `CC(N)=NCCCC[C@@H](N)C(=O)O`, the “activity change, negative = inhibition” value was 2.67% (inactive).

Turning to `COC(=O)C1=C(C)NC(C)=C([N+](=O)[O-])C1c1ccccc1C(F)(F)F` (centres undefined), the “activity change, negative = inhibition” value is -7.88% (inactive).

As to `N#Cc1cc2nc(O)c(O)nc2cc1[N+](=O)[O-]`, the “activity change, negative = inhibition” value was -7.41% (inactive).

On to `O=C(O)C1CCCNC1` (centres undefined), for which the “activity change, negative = inhibition” value is 1.06% (inactive).

In the next experiment the target is Glucagon-like peptide 1 receptor (Homo sapiens) (UniProt P43220). Briefly: qHTS of GLP-1 Receptor Agonists: LOPAC Validation (AID 624148). Further: potency means the concentration at half of the fitted maximal effect.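 On activation: 0% is about no effect; higher luminescence signal means agonism.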 The settings on record: GLP-1R agonist cell assay; series mostly up to 46.1 µM; activation: at the top concentration. An outline of the steps:
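HEK293 cells stably co-expressing GLP-1R and a cAMP-responsive luciferase reporter, plated 12 hours before compound, then incubated 4-6 hr at 37 deg C. Luminescence read 12 min after detection reagent.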
Take `N#CC(=C(\N)Sc1ccccc1N)/C(C#N)=C(/N)Sc1ccccc1N`: the “activation” value is -1.54% (inactive).

On to `O=C(O)Cc1c[nH]c2ccc(O)cc12`, for which the “activation” value was 0.457% (inactive).

As to `CC(=O)C(C)=O`, the “activation” value is -1.79% (inactive).

For the compound `O=C(O)c1cc2cc(F)ccc2[nH]1`, the “activation” value is -1.12% (inactive).

Consider `N=C(N)SCCc1cnc[nH]1`, for which the “activation” value was -1.02% (inactive).

Regarding `Cc1ccc([N+](=O)[O-])cc1S(=O)(=O)N(C)C`, the “activation” value is 6.31% (inactive).

As for `CNc1cc(NS(=O)(=O)c2ccc(N)cc2)nc(NC)n1`, the “activation” value is 3.12% (inactive).

For the compound `N=C(N)c1ccc(N)cc1`, the “activation” value is -1.81% (inactive).

For the compound `CC(=O)NNC(=O)N1Cc2ccccc2Oc2ccc(Cl)cc21`, the “activation” value is -1.08% (inactive).

Turning to `COc1ccccc1N1CCN(CCCCNC(=O)c2ccc3ccccc3c2)CC1`, the “activation” value was 5.78% (inactive).

Consider `c1ccc2nc(C3=NCCN3)ccc2c1`, for which the “activation” value is -0.601% (inactive).

`CCN1C(=O)C=CC1=O`: the “activation” value was 0.604% (inactive).

Consider `N[C@H](C(=O)O)[C@H](O)C(=O)O`, for which the “activation” value is 0.566% (inactive).

As for `C[N+](C)(C)CC=O`, the “activation” value is -1.38% (inactive).

As to `C=CC1(C)CC(=O)C2(O)C(C)(O1)C(OC(C)=O)C(O)C1C(C)(C)CCC(O)C12C` (centres undefined), the Potency was 1.03 µM (active).

In the case of `C[C@@]1(C2CCCC2)Cc2cc(OCC(=O)O)c(Cl)c(Cl)c2C1=O`, the “activation” value is -1.58% (inactive).

In the case of `COc1ccccc1N1CCN(CCCNc2c(C)c(=O)n(C)c(=O)n2C)CC1`, the “activation” value was 1.11% (inactive).
